PubChem BioAssay (NCATS)
Several values for one entry are separate records, joined by “and”; a condition that tells them apart may be missing. Equal entries are not always repeated. Unmarked numbers belong to inactive results. Records with an inconclusive call do not appear. Where a call stands in place of a potency, no number is given. A structure can be active in one record and inactive in another. Activity calls are given as the source filed them. Unless noted, the call rests on the fitted dose curve; in most records, active means well fitted curve in the direction sought with a large enough effect; inconclusive means small, poorly fitted or top-dose-only effect, or another doubt; inactive means no such curve, though single readings can be large; an effect the other way counts as inactive or inconclusive.

What was measured:
SKOV3 = assay: Primary qHTS to identify gynecologic anti-cancer compounds using libraries of approved drugs and bioactive compounds (AID 1345084); conditions: Gynecologic cancer cell panel viability, ATPlite luminescence, 48 h; series mostly up to 57.5 µM; further: nearly all actives have a fitted effect of over 55% in size
Method in brief: (§1)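 48 h compound exposure at 37 C, 5% CO2; five-point qHTS. ATPlite luminescence readout of cell ATP.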

Tov-21-G = assay: as above; conditions: Gynecologic cancer cell panel viability, ATPlite luminescence, 48 h; series mostly up to 57.5 µM
Method in brief: as §1

Tov112D = assay: as above; conditions: Gynecologic cancer cell panel viability, ATPlite luminescence, 48 h; series mostly up to 57.5 µM
Method in brief: as §1

[1] = Drug repurposing screens with cells derived from glioblastoma tumor samples (AID 1345199); conditions: GBM patient neurospheres viability, ATP luminescence, 48 h; further: nearly all actives have a fitted effect of over 40% in size; further: potency means the concentration at half of the fitted maximal effect
Method in brief: (§2)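 Primary testing used CD133+ neurospheres from four GBM patients, seven concentrations, 48 h exposure and ATP-based viability; confirmation added three slower-growing patient lines.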

astro = assay: as above; conditions: viability, ATP luminescence, 48 h; series mostly up to 45.9 µM
Method in brief: as §2

[2] = molecular target: Nuclear receptor subfamily 1 group I member 2 (Rattus norvegicus) (UniProt Q9R1A7); assay: qHTS assay for small molecule activators of the rat pregnane X receptor (rPXR) signaling pathway (AID 651751; call rule not given here); conditions: rPXR reporter cells, luciferase (One-Glo), 24 h
Nuclear receptor subfamily 1 group I member 2 (Rattus norvegicus), sequence (Q9R1A7 whole entry, looked up): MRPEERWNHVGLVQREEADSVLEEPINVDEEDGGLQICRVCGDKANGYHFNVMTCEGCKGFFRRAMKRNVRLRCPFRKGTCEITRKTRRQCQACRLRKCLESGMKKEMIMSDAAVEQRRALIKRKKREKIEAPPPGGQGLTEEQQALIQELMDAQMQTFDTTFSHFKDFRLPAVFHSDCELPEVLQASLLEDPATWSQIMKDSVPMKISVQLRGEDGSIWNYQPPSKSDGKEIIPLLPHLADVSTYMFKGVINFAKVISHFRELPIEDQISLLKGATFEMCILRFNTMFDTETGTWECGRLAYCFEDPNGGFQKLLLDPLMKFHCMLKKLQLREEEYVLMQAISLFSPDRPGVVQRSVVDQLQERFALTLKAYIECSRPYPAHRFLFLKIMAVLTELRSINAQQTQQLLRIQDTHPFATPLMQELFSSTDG

[3] = qHTS assay for small molecule activators of the human pregnane X receptor (PXR) signaling pathway (AID 720659; call rule not given here)
[4] = qHTS assay to identify inhibitors of the type 1 interferon - major histocompatibility complex class I in skeletal muscle: Counter screen cell viability and HiBit confirmation (AID 1347412); conditions: iHSKM muscle cells + IFN-b, HiBiT or CellTiter-Glo, 24 h; Potency: HiBiT; Viability, at 45.9 µM (top of the series); further: nearly all actives have a fitted effect of over 60% in size
Method in brief: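 After 24 h with human IFN-beta (4 ng/ml) and compound titrations (top 46 uM final, 1:3, 12 points), HLA-B HiBit myoblasts were lysed for either Nano-Glo HiBiT luminescence or CellTiter Glo viability on paired plates.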

[5] = at 45.9 µM (top of the series), tumour line B
[6] = at 45.9 µM (top of the series), tumour line D
[7] = at 46 µM (top of the series), tumour line A
[8] = at 46.1 µM (top of the series), tumour line C

Structure (SMILES) | Potency (SKOV3) | Potency (Tov-21-G) | Potency (Tov112D) | activity, negative = cell killing [1, 5] | activity, negative = cell killing [1, 6] | activity, negative = cell killing [1, 7] | activity, negative = cell killing [1, 8] | Potency (astro) | max response [2] | outcome [3] | Potency ([1]; tumour line A) | activity, negative = cell killing ([1]; at 20 µM (top of the series), tumour line C) | activity, negative = cell killing ([1]; at 21.2 µM (top of the series), tumour line B) | Potency [4]
CCCCCCCCCCCCCCCC(=O)O | inactive | inactive | inactive | -2.37% | 1.78% | -27.9% | 2.94% | inactive | -0.866% | inactive |  |  |  | 
CCOc1ccccc1C(N)=O | inactive | inactive | inactive | -5.35% | -0.0314% | -26.8% | -1.96% | inactive | 2.38% | inactive |  |  |  | 
CN(C)CCOC(=O)C(c1ccccc1)C1(O)CCCC1 (centres undefined) | inactive | inactive | inactive | -2.94% | -18.8% |  | -22.9% | inactive |  |  |  |  |  | 
CN(C)CCN1C(=O)c2ccccc2N(C)c2ccccc21 | inactive | inactive | inactive | -10.1% | -18.4% |  | 4.2% | inactive |  |  |  |  |  | 
CCCCN1C[C@H](O)[C@@H](O)[C@H](O)[C@H]1CO | inactive | inactive | inactive | -11.2% | -2.4% |  | -21.4% | inactive |  |  |  |  |  | 
NC(=O)c1ccccc1O | inactive | inactive | inactive | -6.32% | 0.802% | -27.6% | 4.05% | inactive | -4.39% | inactive |  |  |  | 
O=C1[C@H](CC[C@H](O)c2ccc(F)cc2)[C@@H](c2ccc(O)cc2)N1c1ccc(F)cc1 | inactive | inactive | inactive | -11.2% | -13.5% |  | 1.66% | inactive |  |  |  |  |  | 
NC(=O)C1(N2CCCCC2)CCN(CCCC(=O)c2ccc(F)cc2)CC1 | inactive | inactive | inactive | -7.35% | -28% |  |  | inactive |  |  | 10 µM (active) |  |  | 
N[C@H](C(=O)O)[C@@H](O)c1ccc(O)c(O)c1 | inactive | inactive | inactive | -8.13% | -33.1% |  | -8.89% | inactive |  |  |  |  |  | 
FC(F)(F)C(F)(F)C(F)(F)C(F)(F)C(F)(F)C(F)(F)C(F)(F)C(F)(F)Br | inactive | inactive | inactive | -8.68% | -7.68% | -17.2% | 5.77% | inactive |  |  |  |  |  | 
CN1CCC(OC(c2ccccc2)c2ccccc2)CC1 | inactive | inactive | inactive |  |  |  |  | inactive |  |  | 7.08 µM (active) | 1.79% | -9.68% | 
CCOc1ccc(NC(C)=O)cc1 | inactive | inactive | inactive | 4.81% | -8.88% | -27% | -1.2% | inactive | 2.72% and -0.111% | inactive |  |  |  | 
NCCNc1cccc2ccccc12 | inactive | inactive | inactive | -17.3% | -24.3% |  | -28% | inactive | -3.2% and 4.24% |  | 20 µM (active) |  |  | 
COc1ccc2c(c1)c1c3n2CCN(C)C3=NCC1 | inactive | inactive | inactive | -1.83% | -7.29% |  | -23.1% | inactive |  |  | 12.6 µM (active) |  |  | 
C#C[C@]1(O)CC[C@H]2[C@@H]3CCC4=CC(=O)CC[C@@H]4[C@H]3CC[C@@]21CC | inactive | inactive | inactive | -8.91% | -3.36% |  | 6% | inactive |  |  |  |  |  | 
Cc1cccc(C)c1NC(=O)c1ccccc1C(=O)O | inactive | inactive | inactive | -1.45% | -18.5% |  | -17.8% | inactive |  |  |  |  |  | 
CCCN(CCC)S(=O)(=O)c1ccc(C(=O)O)cc1 | inactive | inactive | inactive | -5.41% | 6.49% | -4.85% | -7.91% | inactive | 7.36% and 2.17% | inactive |  |  |  | 
OC[C@H]1O[C@@H]2O[C@H]3[C@H](O)[C@@H](O)[C@@H](O[C@H]4[C@H](O)[C@@H](O)[C@@H](O[C@H]5[C@H](O)[C@@H](O)[C@@H](O[C@H]6[C@H](O)[C@@H](O)[C@@H](O[C@H]7[C@H](O)[C@@H](O)[C@@H](O[C@H]8[C@H](O)[C@@H](O)[C@@H](O[C@H]1[C@H](O)[C@H]2O)O[C@@H]8CO)O[C@@H]7CO)O[C@@H]6CO)O[C@@H]5CO)O[C@@H]4CO)O[C@@H]3CO | inactive | inactive | inactive | -11.6% | 5.3% | -16.2% | -14.8% | inactive | -1.43% | inactive |  |  |  | 

Structure (SMILES) | Potency (SKOV3) | Potency (Tov-21-G) | Potency (Tov112D) | activity, negative = cell killing [1, 5] | activity, negative = cell killing [1, 6] | activity, negative = cell killing [1, 7] | activity, negative = cell killing [1, 8] | Potency (astro) | max response [2] | outcome [3] | Potency ([1]; tumour line A) | activity, negative = cell killing ([1]; at 20 µM (top of the series), tumour line C) | activity, negative = cell killing ([1]; at 21.2 µM (top of the series), tumour line B) | Potency [4]
Cc1cc(CC(=O)O)c(C)n1-c1ccc(Cl)cc1 | inactive | inactive | inactive | -14.5% | 3.83% |  |  | inactive |  |  | 25.1 µM (active) |  |  | 
Cc1cccc(C)c1NC(=O)CN1CCCC1 | inactive | inactive | inactive | -9.15% | 5.92% |  | -8.15% | inactive |  |  |  |  |  | 
CC1=C(C(=O)O)N2C(=O)[C@@H](NC(=O)[C@H](N)c3ccccc3)[C@H]2SC1 | inactive | inactive | inactive | -0.246% | -6.88% | -19.6% | -1.45% | inactive |  |  |  |  |  | inactive
Cc1c[nH]c2ccccc12 | inactive | inactive | inactive | -3.32% | -13.8% |  | -16.3% | inactive |  |  |  |  |  | 
CC(=C(CCOC(=O)C(C)C)SSC(CCOC(=O)C(C)C)=C(C)N(C=O)Cc1cnc(C)nc1N)N(C=O)Cc1cnc(C)nc1N | inactive | inactive | inactive | 1.68% | 3.5% |  | -16.1% | inactive |  |  |  |  |  | 
NC(=S)N/N=C/c1cccnc1 | inactive | inactive | inactive | -6.47% | 0.861% |  | -3.6% | inactive |  |  |  |  |  | 
O=S(=O)(O)c1ccc(O)cc1 | inactive | inactive | inactive | -17.6% | -11% |  | -1.85% | inactive |  |  |  |  |  | 
C=C[C@H]1CN2CC[C@H]1C[C@H]2[C@H](O)c1ccnc2ccc(OC)cc12 | inactive | inactive | inactive | -17.2% and -20.5% |  |  | -25.6% and -17.6% | inactive |  |  | 11.2 µM (active) and 17.8 µM (active) |  |  | 
CC(C)[N+](C)(C)CC(O)COc1cccc2ccccc12 (centres undefined) | inactive | inactive | inactive | -19.8% | -17.5% |  | -27.6% | inactive |  |  |  |  |  | 
CCC1Nc2cc(Cl)c(S(N)(=O)=O)cc2S(=O)(=O)N1 (centres undefined) | inactive | inactive | inactive | -19.7% | 9.79% |  | -1.53% | inactive |  |  |  |  |  | 
CCOC(=O)C(C#N)=C(c1ccccc1)c1ccccc1 | inactive | inactive | inactive | -12.8% | -4.23% |  |  | inactive |  |  | 11.2 µM (active) |  |  | 
CCN(CC)CCOC(=O)C1(c2ccccc2)CCCC1 | inactive | inactive | inactive | -21.1% | -19.5% |  | -29.4% | inactive |  |  |  |  |  | 
OC(C#CCN1CCCC1)(c1ccccc1)c1ccccc1 | inactive | inactive | inactive | -17.2% |  |  | -29.1% | inactive |  |  | 11.2 µM (active) |  |  | 
CC(=O)O[C@H]1C[C@@H]2CC[C@@H]3[C@H](CC[C@@]4(C)[C@H]3C[C@H]([N+]3(C)CCCCC3)[C@@H]4OC(C)=O)[C@@]2(C)C[C@@H]1N1CCCCC1 | inactive | inactive | inactive | -12.1% | -1.11% |  | -3.89% | inactive |  |  |  |  |  | 
Cc1nc(-c2ccc(Cl)cc2)oc1COC(C)(C)C(=O)O | inactive | inactive | inactive | -18.8% | -2.81% |  | -9.1% | inactive |  |  |  |  |  | 
CO[C@]12C[C@@H](COC(=O)c3cncc(Br)c3)CN(C)[C@@H]1Cc1cn(C)c3cccc2c13 | inactive | inactive | inactive | -27.1% | -16.6% |  | -7.09% | inactive |  |  |  |  |  | 
C/C=C/C=N/NC(=O)c1ccncc1 | inactive | inactive | inactive | -13.6% | -18.3% |  | -22.3% | inactive |  |  |  |  |  | 
